Inconclusive results are not listed. Activity calls are given as the source filed them. Calls come from the whole dose curve; as a rule, active = well fitted curve in the direction sought with a large enough effect in the repeat runs; inconclusive = weak or mixed curves; inactive = no such curve, though single readings can be large; an effect the other way counts as inactive or inconclusive.
Experiment: qHTS assay to identify small molecule antagonists of the estrogen related receptor signaling pathway with the pleiotropic PPARgamma coactivator (PGC) cell viability counter screen (AID 1224822;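 note: viability read after 17.5 h compound exposure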)
Details: ERR/PGC reporter cell line viability counter screen; series mostly up to 46.1 µM; viability change, negative = cytotoxic: at the top concentration
Method in brief: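 Multiplexed viability counter screen run in PGC/ERR cells treated with compounds for 17.5 h at 37 C; live-cell protease signal measured by CellTiter-Fluor fluorescence.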
% is set by controls: 0 for no effect and ±100 for the full control effect; potency is the fitted concentration of half-maximal effect.

Row | Structure (SMILES) | viability change, negative = cytotoxic | Potency
1 | O=c1[nH]c2ccccc2c2ccccc12 | -3.67% (inactive) | –
2 | NCCSSCCN | 6.96% (inactive) | –
3 | CC[N+](CC)(CC)CC(=O)Nc1c(C)cccc1C | 0.103% (inactive) | –
4 | C#CCn1c(=O)c2c(ncn2C)n(C)c1=O | 3.91% (inactive) | –
5 | COc1ccc(/C=C/C(=O)Nc2ccccc2C(=O)O)cc1OC | -7.72% (inactive) | –
6 | COc1cc(CNC(=O)CCCCCCC(C)C)ccc1O | 14.8% (inactive) | –
7 | C[N+](C)(C)CC=O | 3.23% (inactive) | –
8 | S=C(Nc1ccccc1)Nc1nccs1 | – | 0.335 µM (active)
9 | COc1ccc(C(=O)NCc2cccnc2)cc1C(=O)NCc1cccnc1 | 11.5% (inactive) | –
10 | NC1(C(=O)O)CCc2cc(C(=O)O)ccc21 (stereo unspecified) | 9.54% (inactive) | –
11 | CC(N)(C(=O)O)c1ccc(C(=O)O)cc1 (stereo unspecified) | 1.62% (inactive) | –
12 | O=C1Cc2c([nH]c3ccc(Br)cc23)-c2ccccc2N1 | -15% (inactive) | –
13 | O=C(O)C1CN(CCCP(=O)(O)O)CCN1 (stereo unspecified) | 4.29% (inactive) | –
14 | NC(N)=NCCCCN=C(N)N | 10.7% (inactive) | –
15 | NCCS(=O)O | 11.4% (inactive) | –
16 | CNc1cc(NS(=O)(=O)c2ccc(N)cc2)nc(NC)n1 | 9.02% (inactive) | –
17 | COc1cc2c(CCNC(C)=O)c[nH]c2cc1O | 10.1% (inactive) | –
18 | NC1CCN(O)C1=O (stereo unspecified) | 2.34% (inactive) | –
19 | C=CCn1c(=O)c2c(nc(-c3ccc(S(=O)(=O)O)cc3)n2C)n(C)c1=O | 6.36% (inactive) | –

Row | Structure (SMILES) | viability change, negative = cytotoxic | Potency
20 | CC(=O)SCC[N+](C)(C)C | 8.83% (inactive) | –
21 | N[C@H](C(=O)O)[C@H](O)C(=O)O | 1.12% (inactive) | –
22 | CC(C)(C)NCC(O)COc1cccc2[nH]c(=O)[nH]c12 (stereo unspecified) | 1.82% (inactive) | –
23 | Nc1ccc(CCNc2ncnc3c2ncn3C2OC(CO)C(O)C2O)cc1 (stereo unspecified) | 1.17% (inactive) | –
24 | NC(=O)c1ccc2[nH]ccc2c1 | 20.9% (inactive) | –
25 | CCSC(=N)N | 9% (inactive) | –
26 | CCCn1c(=O)c(C)cn2nc(N)nc12 | 8.23% (inactive) | –
27 | O=C1c2c(O)cc(O)cc2OC(c2ccc(O)c(O)c2)C1O (stereo unspecified) | 9.98% (inactive) | –
28 | CO/N=C(\C(=O)N[C@@H]1C(=O)N2C(C(=O)O)=C(CSc3nc(=O)c(O)nn3C)CSC12)c1csc(N)n1 (stereo partly specified) | 1.67% (inactive) | –
29 | O=C(O)C1CCCNC1 (stereo unspecified) | 3.34% (inactive) | –
30 | CN[C@H](CC(C)C)C(=O)N[C@H]1C(=O)N[C@@H](CC(N)=O)C(=O)N[C@H]2C(=O)N[C@H]3C(=O)N[C@H](C(=O)N[C@H](C(=O)O)c4cc(O)cc(O)c4-c4cc3ccc4O)[C@H](O)c3ccc(c(Cl)c3)Oc3cc2cc(c3O[C@@H]2O[C@H](CO)[C@@H](O)[C@H](O)[C@H]2O[C@H]2C[C@](C)(N)[C@H](O)[C@H](C)O2)Oc2ccc(cc2Cl)[C@H]1O | 2.29% (inactive) | –
31 | O=C(O)CCC/C=C\C[C@@H]1[C@@H](/C=C/[C@H](O)C2Cc3ccccc3C2)[C@@H](F)C[C@@H]1O | 12.6% (inactive) | –
32 | NC[C@H]1O[C@@H](n2cnc3c(N)ncnc32)[C@H](O)[C@@H]1O | 8.24% (inactive) | –
33 | O=S(=O)(c1cccc2c(Cl)cccc12)N1CCCNCC1 | -7.15% (inactive) | –
34 | Nc1nc2c(cnn2CCc2ccccc2)c2nc(-c3ccco3)nn12 | -17% (inactive) | –
35 | CC[C@H]1OC(=O)[C@H](C)[C@@H](O[C@H]2C[C@@](C)(OC)[C@@H](O)[C@H](C)O2)[C@H](C)[C@@H](O[C@@H]2O[C@H](C)C[C@H](NC)[C@H]2O)[C@](C)(O)C[C@@H](C)CN(C)[C@H](C)[C@@H](O)[C@]1(C)O | -4.83% (inactive) | –
36 | N#CC(C#N)=C(N)/C(C#N)=C/c1ccc(O)cc1 | 1.16% (inactive) | –
37 | O=c1[nH]c2cc([N+](=O)[O-])c([N+](=O)[O-])cc2[nH]c1=O | 3.97% (inactive) | –
38 | Brc1cc2c(cc1[C@H]1Nc3ccccc3[C@H]3C=CC[C@H]31)OCO2 | -14.5% (inactive) | –

Experiment: qHTS assay to identify small molecule agonists of the estrogen related receptor signaling pathway with the pleiotropic PPARgamma coactivator (PGC) (AID 1224823)
Details: ERR/PGC reporter cell line, luciferase agonist mode; series mostly up to 46.1 µM; activation: at the top concentration
Method in brief: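 Luminescence from One-Glo reagent (30 min, room temperature) was read after 18 h compound treatment at 37 C of PGC/ERR cells plated 6 h beforehand; compounds delivered in DMSO by pin tool.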

Row | Structure (SMILES) | activation | Potency
39 | O=c1[nH]c2ccccc2c2ccccc12 | 3.7% (inactive) | –
40 | NCCSSCCN | 0.797% (inactive) | –
41 | CC[N+](CC)(CC)CC(=O)Nc1c(C)cccc1C | 1.41% (inactive) | –
42 | C#CCn1c(=O)c2c(ncn2C)n(C)c1=O | -2.51% (inactive) | –
43 | COc1ccc(/C=C/C(=O)Nc2ccccc2C(=O)O)cc1OC | -7.89% (inactive) | –
44 | COc1cc(CNC(=O)CCCCCCC(C)C)ccc1O | 1.53% (inactive) | –
45 | C[N+](C)(C)CC=O | -2.3% (inactive) | –
46 | S=C(Nc1ccccc1)Nc1nccs1 | -30.5% (inactive) | –
47 | COc1ccc(C(=O)NCc2cccnc2)cc1C(=O)NCc1cccnc1 | 3.66% (inactive) | –
48 | NC1(C(=O)O)CCc2cc(C(=O)O)ccc21 (stereo unspecified) | 4.45% (inactive) | –
49 | CC(N)(C(=O)O)c1ccc(C(=O)O)cc1 (stereo unspecified) | 2.43% (inactive) | –
50 | O=C1Cc2c([nH]c3ccc(Br)cc23)-c2ccccc2N1 | – | 1.23 µM (active)
51 | O=C(O)C1CN(CCCP(=O)(O)O)CCN1 (stereo unspecified) | -3.39% (inactive) | –
52 | NC(N)=NCCCCN=C(N)N | 4.59% (inactive) | –
53 | NCCS(=O)O | -2.88% (inactive) | –
54 | CNc1cc(NS(=O)(=O)c2ccc(N)cc2)nc(NC)n1 | -3.7% (inactive) | –
55 | COc1cc2c(CCNC(C)=O)c[nH]c2cc1O | 2.7% (inactive) | –
56 | NC1CCN(O)C1=O (stereo unspecified) | 4.81% (inactive) | –
57 | C=CCn1c(=O)c2c(nc(-c3ccc(S(=O)(=O)O)cc3)n2C)n(C)c1=O | -9.75% (inactive) | –

Row | Structure (SMILES) | activation | Potency
58 | CC(=O)SCC[N+](C)(C)C | -0.642% (inactive) | –
59 | N[C@H](C(=O)O)[C@H](O)C(=O)O | -1.82% (inactive) | –
60 | CC(C)(C)NCC(O)COc1cccc2[nH]c(=O)[nH]c12 (stereo unspecified) | 1.35% (inactive) | –
61 | Nc1ccc(CCNc2ncnc3c2ncn3C2OC(CO)C(O)C2O)cc1 (stereo unspecified) | – | 12.3 µM (active)
62 | NC(=O)c1ccc2[nH]ccc2c1 | 11.5% (inactive) | –
63 | CCSC(=N)N | -1.88% (inactive) | –
64 | CCCn1c(=O)c(C)cn2nc(N)nc12 | 4.07% (inactive) | –
65 | O=C1c2c(O)cc(O)cc2OC(c2ccc(O)c(O)c2)C1O (stereo unspecified) | -4.32% (inactive) | –
66 | CO/N=C(\C(=O)N[C@@H]1C(=O)N2C(C(=O)O)=C(CSc3nc(=O)c(O)nn3C)CSC12)c1csc(N)n1 (stereo partly specified) | 2.63% (inactive) | –
67 | O=C(O)C1CCCNC1 (stereo unspecified) | 3.22% (inactive) | –
68 | CN[C@H](CC(C)C)C(=O)N[C@H]1C(=O)N[C@@H](CC(N)=O)C(=O)N[C@H]2C(=O)N[C@H]3C(=O)N[C@H](C(=O)N[C@H](C(=O)O)c4cc(O)cc(O)c4-c4cc3ccc4O)[C@H](O)c3ccc(c(Cl)c3)Oc3cc2cc(c3O[C@@H]2O[C@H](CO)[C@@H](O)[C@H](O)[C@H]2O[C@H]2C[C@](C)(N)[C@H](O)[C@H](C)O2)Oc2ccc(cc2Cl)[C@H]1O | -1.81% (inactive) | –
69 | O=C(O)CCC/C=C\C[C@@H]1[C@@H](/C=C/[C@H](O)C2Cc3ccccc3C2)[C@@H](F)C[C@@H]1O | -0.992% (inactive) | –
70 | NC[C@H]1O[C@@H](n2cnc3c(N)ncnc32)[C@H](O)[C@@H]1O | 9.99% (inactive) | –
71 | O=S(=O)(c1cccc2c(Cl)cccc12)N1CCCNCC1 | 10.4% (inactive) | –
72 | Nc1nc2c(cnn2CCc2ccccc2)c2nc(-c3ccco3)nn12 | 12.5% (inactive) | –
73 | CC[C@H]1OC(=O)[C@H](C)[C@@H](O[C@H]2C[C@@](C)(OC)[C@@H](O)[C@H](C)O2)[C@H](C)[C@@H](O[C@@H]2O[C@H](C)C[C@H](NC)[C@H]2O)[C@](C)(O)C[C@@H](C)CN(C)[C@H](C)[C@@H](O)[C@]1(C)O | 3.4% (inactive) | –
74 | N#CC(C#N)=C(N)/C(C#N)=C/c1ccc(O)cc1 | -2.04% (inactive) | –
75 | O=c1[nH]c2cc([N+](=O)[O-])c([N+](=O)[O-])cc2[nH]c1=O | 5% (inactive) | –
76 | Brc1cc2c(cc1[C@H]1Nc3ccccc3[C@H]3C=CC[C@H]31)OCO2 | 0.594% (inactive) | –

From PubChem BioAssay (Tox21)
